Results taken from PubChem BioAssay.
Active and inactive are the calls of the source.

Tests used:
[1] = system: Plasmodium falciparum Sir2 (PF13_0152, Sir2A); experiment: pfSir2 binders on small-molecule microarrays, primary screen, biochemical, small-molecule microarray, 635 nm fluorescence (AID 1098); conditions: small-molecule microarray binding, fluorescence 635 nm; higher = more signal;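 note: score merges spot fluorescence intensity with its signal-to-noise ratio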
[2] = small-molecule microarray binders of probe aDKK1, primary screen, biochemical, biotinylated probe, 635/667 nm fluorescence (AID 1099); conditions: higher = more signal;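 note: score merges 667nm spot fluorescence with signal to noise across triplicate slides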
[3] = small-molecule microarray binders of probe aCHRDL2, primary screen, biochemical, biotinylated probe, 635/667 nm fluorescence (AID 1100); conditions: higher = more signal
[4] = splicing luciferase reporter signal modulators, primary screen, spliceosome inhibition project, cell-based, HEK293, splice +/- reporter (AID 1101); conditions: luminescence, 24 h, higher = more signal, called active from +8 up or from −8 down;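 note: HEK293 cells carrying a splicing-competent luciferase reporter gene; test concentration not given here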
[5] = biological target: Fibroblast growth factor 10 (Homo sapiens) (UniProt O15520); experiment: FGF10 binders on small-molecule microarrays, primary screen, biochemical, small-molecule microarray, 635 nm fluorescence (AID 1102); conditions: FGF10 binding, fluorescence 635 nm, higher = more signal
[6] = system: glycogen synthase kinase-3 (GSK3A per assay name; protocol says GSK3B); experiment: GSK3 binders on small-molecule microarrays, primary screen, biochemical, small-molecule microarray, 635 nm fluorescence, GSK3A (AID 1103); conditions: small-molecule microarray binding, fluorescence 635 nm; higher = more signal; note: the record names both GSK3A and GSK3B
[7] = biological target: Epidermal growth factor receptor (Homo sapiens) (UniProt P00533); experiment: EGFR binders on small-molecule microarrays, primary screen, biochemical, small-molecule microarray, 635 nm fluorescence (AID 1104); conditions: EGFR binding, higher = more signal;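 note: score merges 667 nm emission intensity with spot signal to noise over triplicate slides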
[8] = biological target: Follistatin-related protein 3 (Homo sapiens) (UniProt O95633); experiment: FSTL3 binders on small-molecule microarrays, primary screen, biochemical, small-molecule microarray, 635 nm fluorescence (AID 1105); conditions: FSTL3 binding, higher = more signal;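 note: score merges emission near 667 nm and signal to noise per printed spot across three slides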
[9] = biological target: Dickkopf-related protein 1 (Homo sapiens) (UniProt O94907); experiment: DKK1 binders on small-molecule microarrays, primary screen, biochemical, small-molecule microarray, 635 nm fluorescence scan (AID 1106); conditions: DKK1 binding, higher = more signal;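 note: score merges emission near 667 nm with signal to noise over three replicate slides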
[10] = system: Inhibin beta A chain (activin A); experiment: INHBA (activin A) binders on microarrays, primary screen, biochemical, small-molecule microarray, 635 nm fluorescence scan (AID 1107); conditions: small-molecule microarray binding, higher = more signal;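 note: mouse activin A protein probed at 4.33 µg/mL on printed slides; score merges bound-protein fluorescence near 667 nm with spot signal-to-noise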
[11] = system: Human papillomavirus type 1a protein E7 (residues 44-93); experiment: HPV1a E7 fragment binders on microarrays, primary screen, biochemical, small-molecule microarray, residues 44-93, 635 nm fluorescence (AID 1108); conditions: small-molecule microarray binding, fluorescence 635 nm; higher = more signal;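 note: E7 fragment applied at 1 µg/mL in TBST for 1 h at 4 C; score combines spot fluorescence with its signal to noise ratio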
[12] = modulators of HCV replicon luciferase signal, primary screen, HCV replication inhibitor project, Huh7 cells, luciferase reporter (AID 1109); conditions: 48 h, higher = more signal;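 note: huh7 hepatoma cells harbouring a luciferase neomycin HCV replicon reporter; luciferase luminescence as measure of HCV replicon replication; test concentration not given here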
[13] = biological target: Left-right determination factor 2 (Homo sapiens) (UniProt O00292); experiment: LEFTY2 binders on small-molecule microarrays, primary screen, biochemical, small-molecule microarray, 635 nm fluorescence scan (AID 1110); conditions: LEFTY2 binding, higher = more signal
[14] = biological target: Calmodulin-1 (Homo sapiens) (UniProt P0DP23); experiment: CALM1 binders on microarrays, EGTA buffer, profiling panel, biochemical, small-molecule microarray, Cy5-labelled CALM1 (AID 1111); conditions: Cy5-CALM1 binding fluorescence, higher = more signal;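 note: labelled calmodulin applied in Tris saline Tween buffer holding calcium plus EGTA and DTT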
[15] = biological target: Calmodulin-1 (Homo sapiens) (UniProt P0DP23); experiment: calcium-bound CALM1 binders on microarrays, profiling panel, artefact control for SMM control-protein annotation, biochemical, small-molecule microarray, Cy5-labelled CALM1, plus calcium (AID 1112); conditions: Cy5-CALM1 binding fluorescence, higher = more signal;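 note: score merges spot fluorescence with signal to noise from triplicate slides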
[16] = small-molecule microarray binders of probe aWnt5a, primary screen, biochemical, biotinylated probe, 635/667 nm fluorescence (AID 1113); conditions: higher = more signal;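 note: score merges 667 nm fluorescence intensity with signal-to-noise per printed feature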
[17] = small-molecule microarray binders of probe aShh, primary screen, biochemical, biotinylated probe, 635/667 nm fluorescence (AID 1114); conditions: higher = more signal;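 note: probe is biotin-labelled aShh protein from a stem cell growth factor screen; measures binding of labelled protein to compounds printed on the slide; score merges feature fluorescence at 667 nm with signal-to-noise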
[18] = small-molecule microarray binders of probe aNog, primary screen, biochemical, biotinylated probe, 635/667 nm fluorescence (AID 1115); conditions: higher = more signal;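 note: probe is biotinylated aNog protein used at 0.15 µg/mL for 1 h at 4 C; z-score combines 667 nm fluorescence of each spot with its signal to noise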
[19] = biological target: Torsin-1A-interacting protein 1 (Homo sapiens) (UniProt Q5JTV8); experiment: LAP1 binders from COS7 cell lysate, primary screen, small-molecule microarray, 635/667 nm fluorescence (AID 1116); conditions: COS7-hLAP1 lysate binding, 635 nm fluorescence, higher = more signal
[20] = biological target: Alpha-bungarotoxin (Bungarus multicinctus) (UniProt P60615); experiment: alpha-bungarotoxin binders on microarray, profiling panel, artefact control for SMM control protein annotation, biochemical, small-molecule microarray, Alexa647 label, 635/667 nm fluorescence (AID 1117); conditions: alpha-BTX-A647 binding fluorescence, higher = more signal
Alpha-bungarotoxin (Bungarus multicinctus), sequence (P60615 whole entry, looked up): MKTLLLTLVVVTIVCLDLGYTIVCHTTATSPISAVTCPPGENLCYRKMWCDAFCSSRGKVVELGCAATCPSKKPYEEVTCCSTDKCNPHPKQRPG

Dickkopf-related protein 1 (Homo sapiens), sequence (O94907 whole entry, looked up): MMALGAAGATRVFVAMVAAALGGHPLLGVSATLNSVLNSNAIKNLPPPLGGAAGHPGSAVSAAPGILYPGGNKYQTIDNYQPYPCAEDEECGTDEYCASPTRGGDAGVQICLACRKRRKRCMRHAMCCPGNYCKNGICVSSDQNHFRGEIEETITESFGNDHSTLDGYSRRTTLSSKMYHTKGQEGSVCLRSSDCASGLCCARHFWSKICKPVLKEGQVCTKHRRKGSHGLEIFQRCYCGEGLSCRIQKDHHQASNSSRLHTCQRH
Follistatin-related protein 3 (Homo sapiens), sequence (O95633 whole entry, looked up): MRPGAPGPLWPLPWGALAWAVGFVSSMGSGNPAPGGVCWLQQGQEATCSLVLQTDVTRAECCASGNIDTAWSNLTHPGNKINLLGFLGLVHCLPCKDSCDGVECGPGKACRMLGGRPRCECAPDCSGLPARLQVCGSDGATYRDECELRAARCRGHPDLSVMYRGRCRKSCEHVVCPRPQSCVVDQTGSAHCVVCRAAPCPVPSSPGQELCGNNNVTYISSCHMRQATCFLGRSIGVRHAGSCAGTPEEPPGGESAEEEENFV
Left-right determination factor 2 (Homo sapiens), sequence (O00292 whole entry, looked up): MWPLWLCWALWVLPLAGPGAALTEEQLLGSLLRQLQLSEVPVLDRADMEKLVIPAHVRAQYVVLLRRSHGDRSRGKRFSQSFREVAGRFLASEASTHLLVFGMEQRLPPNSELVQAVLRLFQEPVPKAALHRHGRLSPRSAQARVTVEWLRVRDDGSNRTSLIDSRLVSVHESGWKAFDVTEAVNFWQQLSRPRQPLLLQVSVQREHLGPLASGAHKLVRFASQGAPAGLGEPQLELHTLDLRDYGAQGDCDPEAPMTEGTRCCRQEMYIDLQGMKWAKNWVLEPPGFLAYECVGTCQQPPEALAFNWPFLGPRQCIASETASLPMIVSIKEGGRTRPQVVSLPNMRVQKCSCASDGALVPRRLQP
Torsin-1A-interacting protein 1 (Homo sapiens), sequence (Q5JTV8 whole entry, looked up): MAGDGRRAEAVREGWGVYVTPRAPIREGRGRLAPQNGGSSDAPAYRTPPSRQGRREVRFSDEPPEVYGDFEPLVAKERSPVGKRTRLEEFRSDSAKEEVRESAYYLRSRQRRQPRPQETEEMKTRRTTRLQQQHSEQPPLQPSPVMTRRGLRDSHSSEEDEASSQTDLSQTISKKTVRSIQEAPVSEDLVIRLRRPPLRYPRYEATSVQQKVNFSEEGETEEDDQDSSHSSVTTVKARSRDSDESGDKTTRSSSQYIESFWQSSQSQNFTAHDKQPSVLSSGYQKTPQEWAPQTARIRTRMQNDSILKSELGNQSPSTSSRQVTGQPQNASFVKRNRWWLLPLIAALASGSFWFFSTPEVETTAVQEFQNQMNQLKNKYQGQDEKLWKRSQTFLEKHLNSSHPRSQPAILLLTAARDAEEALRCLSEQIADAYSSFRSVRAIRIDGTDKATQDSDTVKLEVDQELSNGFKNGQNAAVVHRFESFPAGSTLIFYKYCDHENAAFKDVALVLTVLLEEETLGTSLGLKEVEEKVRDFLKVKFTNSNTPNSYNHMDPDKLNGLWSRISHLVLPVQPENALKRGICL
Epidermal growth factor receptor (Homo sapiens), sequence (P00533 whole entry, looked up): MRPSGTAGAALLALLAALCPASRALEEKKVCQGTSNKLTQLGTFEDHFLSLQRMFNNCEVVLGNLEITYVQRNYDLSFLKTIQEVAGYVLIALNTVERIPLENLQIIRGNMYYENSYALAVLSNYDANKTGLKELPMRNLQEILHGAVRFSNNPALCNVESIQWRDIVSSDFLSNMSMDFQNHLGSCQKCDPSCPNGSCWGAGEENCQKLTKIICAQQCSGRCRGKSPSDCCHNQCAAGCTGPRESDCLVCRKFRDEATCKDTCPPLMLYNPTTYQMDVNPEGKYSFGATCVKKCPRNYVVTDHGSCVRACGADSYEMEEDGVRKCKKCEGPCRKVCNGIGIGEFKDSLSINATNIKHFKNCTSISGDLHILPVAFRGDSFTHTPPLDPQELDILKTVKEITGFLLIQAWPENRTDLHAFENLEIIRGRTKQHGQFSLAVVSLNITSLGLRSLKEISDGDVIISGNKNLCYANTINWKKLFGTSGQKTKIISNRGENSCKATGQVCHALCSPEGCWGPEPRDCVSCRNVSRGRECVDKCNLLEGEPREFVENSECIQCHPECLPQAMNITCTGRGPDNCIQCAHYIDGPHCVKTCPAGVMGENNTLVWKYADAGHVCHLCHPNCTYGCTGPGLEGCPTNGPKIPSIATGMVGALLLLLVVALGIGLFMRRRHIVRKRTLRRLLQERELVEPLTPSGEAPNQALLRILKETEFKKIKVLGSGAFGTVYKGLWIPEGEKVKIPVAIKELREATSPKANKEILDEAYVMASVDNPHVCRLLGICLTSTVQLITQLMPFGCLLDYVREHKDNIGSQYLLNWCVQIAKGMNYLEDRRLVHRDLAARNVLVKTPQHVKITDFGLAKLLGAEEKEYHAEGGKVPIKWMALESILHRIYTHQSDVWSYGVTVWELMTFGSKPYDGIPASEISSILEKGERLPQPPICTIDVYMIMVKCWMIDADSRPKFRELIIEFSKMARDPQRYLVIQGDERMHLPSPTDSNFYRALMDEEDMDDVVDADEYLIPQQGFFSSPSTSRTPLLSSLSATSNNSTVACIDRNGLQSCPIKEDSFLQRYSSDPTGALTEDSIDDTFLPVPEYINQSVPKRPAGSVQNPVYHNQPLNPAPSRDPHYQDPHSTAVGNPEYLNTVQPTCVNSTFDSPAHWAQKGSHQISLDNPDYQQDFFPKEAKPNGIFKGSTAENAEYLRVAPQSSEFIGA
Fibroblast growth factor 10 (Homo sapiens), sequence (O15520 whole entry, looked up): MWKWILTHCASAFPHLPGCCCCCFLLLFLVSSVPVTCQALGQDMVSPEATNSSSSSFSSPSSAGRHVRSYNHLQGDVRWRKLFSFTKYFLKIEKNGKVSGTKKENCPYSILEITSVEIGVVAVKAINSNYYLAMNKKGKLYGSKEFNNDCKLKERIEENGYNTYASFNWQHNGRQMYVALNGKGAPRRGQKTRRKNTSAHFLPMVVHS

Row | Structure (SMILES) | composite z-score [1] | composite z-score [2] | composite z-score [3] | z-score [4] | composite z-score [5] | composite z-score [6] | composite z-score [7] | composite z-score [8] | composite z-score [9] | composite z-score [10] | composite z-score [11] | z-score [12] | composite z-score [13] | composite z-score [14] | composite z-score [15] | composite z-score [16] | composite z-score [17] | composite z-score [18] | composite z-score [19] | composite z-score [20]
1 | NC(=O)NCC#Cc1ccc2c(c1)[C@]1(C(=O)N2)[C@H](C(N)=O)[C@H]2C(=O)O[C@H](c3ccccc3)[C@H](c3ccccc3)N2[C@@H]1c1ccccc1OCCO | 0.628 | 0.371 | 0.482 | -0.328 (inactive) | 1.06 | 0.343 | 0.269 | 1.02 | 0.576 | 1.02 | 1.04 | -0.771 | 0.375 | 0.425 | 0.356 | -0.124 | -0.0793 | 0.657 | 0.808 | 0.45
2 | O=C1O[C@H](c2ccccc2)[C@H](c2ccccc2)N2[C@H]1[C@@H](C(=O)Nc1nc3ccccc3s1)[C@]1(C(=O)Nc3ccc(C#CC4=CCCCC4)cc31)[C@H]2c1ccccc1OCCO | 1.51 | -0.0804 | -0.262 | -1.69 (inactive) | 1.14 | 1.02 | 0.516 | 1.27 | 0.574 | 0.345 | 1.35 | -1.67 | 0.59 | 1.31 | 0.149 | -0.0714 | -0.263 | 0.184 | 0.715 | 1.04
3 | C[C@@H]1CC[C@H]2C(=O)N3CCC[C@H]3C(=O)N2[C@H]1c1ccc(Br)cc1 | 0.654 | -0.178 | -0.439 | -0.931 (inactive) | 0.125 | 0.267 | 0.0436 | 0.0529 | 0.526 | 0.38 | 0.175 | 0.673 | 0.267 | -0.243 | -0.558 | -0.212 | -0.0769 | -0.307 | 0.324 | -0.179
4 | C=CCN1C(=O)[C@@]2(Cc3ccccc3)N=C(c3ccc(OCCCO)cc3)O[C@H]2c2ccccc21 | 1.59 | 1.07 | 1.19 | -0.298 (inactive) | 0.534 | 0.876 | 0.96 | 0.956 | 0.613 | 0.965 | 0.974 | -2.44 | 0.525 | 0.0185 | 0.192 | -0.0814 | 0.0469 | 0.79 | 2.15 | 1.66
5 | C=CC[C@]1(C(N)=O)N=C(c2ccc(OCCCO)cc2)O[C@H]1c1ccccc1CN=[N+]=[N-] | 0.255 | 0.683 | 1.24 | -0.783 (inactive) | 0.0555 | 0.518 | -1.03 | -0.325 | -0.632 | 1.46 | 1.03 | -1.33 | -1.11 | 1.91 | 1.14 | -0.124 | -0.203 | 0.165 | 1.87 | 1.03
6 | C[C@H]1C2[C@H](Cc3ccccc3)NC(=O)[C@]23C(=O)N[C@H](Cc2ccccc2)C(=O)N[C@@H](Cc2ccccc2)C(=O)NC/C=C\C/C=C/C3[C@@H]2O[C@]12C (stereo not given in full) | 0.0468 | -0.315 | -0.202 | -0.148 (inactive) | 0.345 | -0.256 | -0.228 | 0.223 | 0.409 | 1.16 | -0.767 | -0.204 | 0.419 | -0.297 | -0.348 | -0.199 | -0.0553 | 0.471 | 0.86 | -0.506
7 | CCCC=C(CCC)[C@@H](NC(=O)c1ccccc1)c1ccccc1 | -0.597 | 0.712 | 1.07 | -0.0542 (inactive) | -0.0829 | -1.87 | -0.292 | -0.501 | -0.0056 | 1.16 | 0.0084 | -0.12 | -0.621 | 0.323 | 1.09 | -0.0299 | 0.217 | 0.766 | -0.439 | -0.445
8 | COc1cc2c(cc1OC)CN(C(=O)[C@@H]1[C@H]3C(=O)O[C@H](c4ccccc4)[C@H](c4ccccc4)N3[C@H](c3ccccc3OCCO)[C@@]13C(=O)Nc1ccccc13)CC2 | 1.6 | -0.682 | -0.73 | -0.239 (inactive) | 0.748 | 1.29 | 0.0883 | 0.317 | -0.134 | 0.358 | 1.01 | -2.02 | 0.187 | 0.421 | 0.234 | 0.213 | -0.0213 | 0.0101 | -0.345 | 2.07
9 | O=C1OCC=C[C@H]2OC34C=CCN(Cc5ccccc5)C(=O)[C@H]3N(CCCCCO)C(=O)[C@@H]4[C@@H]12 (stereo not given in full) | 1.41 | -0.212 | 0.528 | -1.45 (inactive) | -0.606 | -0.447 | -1.36 | -0.647 | -1.01 | 0.18 | -0.646 | -0.615 | -1.84 | -0.398 | 1.08 | -0.169 | -0.138 | 0.161 | -0.328 | -1.52
10 | [N-]=[N+]=Nc1ccccc1C[C@@]1(C(=O)N2CCOCC2)N=C(c2ccc(OCCCO)cc2)O[C@@H]1c1ccccc1N=[N+]=[N-] | 0.668 | 1.35 | 1.13 | 0.144 (inactive) | 0.997 | 1.29 | 0.215 | 1.28 | 0.444 | 0.937 | 0.457 | -2.29 | 0.095 | 1.04 | 0.804 | -0.0398 | 0.102 | 0.293 | 0.842 | 2
11 | CC1=C([C@H](O)CCc2ccccc2)[C@H](CO)[C@@H]2C(=O)N(Cc3ccccc3)C(=O)[C@@H]2C1 | 0.0539 | -0.264 | -0.551 | -0.46 (inactive) | 0.27 | -0.453 | -0.176 | 0.785 | 0.28 | 0.317 | 0.0933 | -0.266 | 0.334 | 0.62 | -0.503 | -0.0644 | -0.289 | -0.27 | 0.421 | 1.71
